We go through 5 compounds from PubChem BioAssay.

Calls of active or inactive are those of the source. Unless noted, how the calls were made is not given here.

Assay [1] can be described thus: compounds binding Alexa647 anti-His antibody – biochemical, small-molecule microarray, 635 nm fluorescence, artefact control for SMM control protein annotation, primary screen (AID 1128).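 Further: score merges feature fluorescence with signal-to-noise for each printed compound spot.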 Conditions: higher = more signal.
Assay [2] concerns Human papillomavirus type 1a E7 protein (residues 1-88). In words: HPV1a E7 small-molecule binders, primary screen, biochemical, small-molecule microarray, residues 1-88, 635 nm (AID 1129). The conditions noted are these: small-molecule microarray binding, fluorescence 635 nm; higher = more signal.
For assay [3], the target named is Focal adhesion kinase 1 (Homo sapiens) (UniProt Q05397). As to the kind of experiment: PTK2 protein binding on printed compound slides – biochemical, small-molecule microarray, 635/667 nm fluorescence, BSA, DTT, primary screen (AID 1130).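 Further: composite of spot emission at 667 nm and signal to noise over triplicate slides.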 Conditions: 635 nm fluorescence, higher = more signal.
Assay [4] has as its system Fibrinogen (Alexa647-labelled). As to the kind of experiment: Alexa647-fibrinogen binding to printed small molecules – biochemical, small-molecule microarray, 635/667 nm fluorescence, artefact control for SMM control-protein annotation, profiling panel (AID 1131).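 Further: z-score merges 667 nm fluorescence with per-spot signal-to-noise over triplicate slides.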 Conditions: fibrinogen-A647 binding fluorescence, higher = more signal.
Assay [5] addresses Follistatin (Homo sapiens) (UniProt P19883). As to the kind of experiment: FST protein binding to printed compounds – biochemical, small-molecule microarray, 635/667 nm fluorescence, primary screen (AID 1132). Conditions: 635 nm fluorescence, higher = more signal.
The target in assay [6] is Fibroblast growth factor 2 (Homo sapiens) (UniProt P09038). As to the kind of experiment: basic fibroblast growth factor binding to printed compounds – biochemical, small-molecule microarray, 635/667 nm fluorescence, primary screen (AID 1133). The conditions noted are these: FGF2, fluorescence 635/667, higher = more signal.
A short description of assay [7]: JC-1 mitochondrial potential readout, lung cancer cells – cell-based, A549, JC-1 fluorescence, basal, 24 h, 100 nL, profiling panel (AID 1138).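 Further: A549 lung adenocarcinoma cells under basal conditions with no added stimulus; test concentration not given here.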 The conditions noted are these: higher = more signal.
The subject of another assay is Lefty1. As to the kind of experiment: Lefty1 protein binding to printed compounds – biochemical, small-molecule microarray, 635/667 nm fluorescence, primary screen (AID 1139). The conditions noted are these: fluorescence 635/667, higher = more signal.
Assay [8] relates to wheat germ agglutinin (Triticum aestivum), Alexa647-labelled. As to the kind of experiment: Alexa647-WGA lectin binding to printed small molecules – biochemical, small-molecule microarray, 635/667 nm fluorescence, artefact control for SMM control-protein annotation, profiling panel (AID 1140).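 Further: score merges 667 nm feature emission with signal to noise over triplicate slides.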 Conditions: WGA-A647 binding, 635 nm fluorescence, higher = more signal.
Assay [9] addresses Luciferin 4-monooxygenase (Photinus pyralis) (UniProt P08659). As to the kind of experiment: inhibition of purified Photinus pyralis luciferase – biochemical, luminescence, purified enzyme, 2006 set, primary screen (AID 1141).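 Further: cell-free assay with purified firefly luciferase at 100 ng per well in PBS; test concentration not given here.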 Conditions: purified firefly luciferase, SteadyGlo luminescence, 30 min; higher = more signal, called active from +8 up or from −8 down.
Assay [10] has as its system Wnt5a (protein binding on small-molecule microarray). In words: small molecules binding Wnt5a protein – biophysical, small-molecule microarray, 635/667 nm fluorescence, primary screen (AID 1142).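 Further: fluorescence read at 667 nm with signal to noise per printed feature.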 Conditions: 635 nm fluorescence, higher = more signal.
Assay [11] can be described thus: ATP-based viability of Huh7 replicon cells – cell-based, CellTiter-Glo luminescence, basal, 48 h, cytotoxicity control for HCV replication inhibitor project, primary screen (AID 1143).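 Further: Huh7 hepatoma cells carrying a hepatitis C replication reporter with no stimulus; test concentration not given here.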 Conditions: higher = more signal, called active from +8 up or from −8 down. On the technique in general: Replicon systems follow genome replication, usually without infectious particles.

Assay [12] in a line: Pseudomonas biofilm growth suppression – PAO1 strain, BacTiter-Glo luminescence, LB-PBS, primary screen (AID 1144). The conditions noted are these: P. aeruginosa PAO1 biofilm, 12 h, higher = more signal.
Assay [13] can be described thus: basal CRE-LacZ reporter activity in PC12 – cell-based, unstimulated, primary screen (AID 1145). Conditions: no forskolin, luminescence, 4.5 h, higher = more signal, called active from +8 up or from −8 down.
Assay [14] is described as follows: forskolin-driven CRE-LacZ activity in PC12 – cell-based, CRE-LacZ reporter, forskolin-stimulated, primary screen (AID 1146).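 Further: PC12 cells with 6xCRE LacZ reporter stimulated by forskolin 10 µM; beta-galactosidase reporter signal reflecting CREB driven transcription.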 Conditions: luminescence, 4.5 h, higher = more signal, called active from +8 up or from −8 down.
Assay [15] has as its target Streptavidin (Streptomyces avidinii) (UniProt P22629). In words: compounds binding control protein streptavidin – biophysical, small-molecule microarray, 635/667 nm fluorescence, artefact control for SMM compound annotation, primary screen (AID 1147).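 Further: signal reflects streptavidin binding to arrayed compounds as a control protein.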 The conditions noted are these: higher = more signal.
A short description of assay [16]: probe aInhba binding on compound microarray – biochemical, small-molecule microarray, 635/667 nm fluorescence, primary screen (AID 1148).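 Further: score merges 667nm spot fluorescence with signal-to-noise for antibody binding to printed compounds.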 Conditions: higher = more signal.
Assay [17] addresses Torsin-1A (Homo sapiens) (UniProt O14656). As to the kind of experiment: TOR1A wild-type binding on microarray – cell lysate, small-molecule microarray, lysate, 635/667 nm, primary screen (AID 1149). Conditions: COS7 hTOR1A-WT lysate, 635 nm fluorescence, higher = more signal.
Assay [18] shares this target. As to the kind of experiment: torsin A mutant lysate binding on microarrays – cell lysate, small-molecule microarray, COS7 lysate, 635/667 nm fluorescence, primary screen (AID 1150).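 Further: score pools 667 nm emission and signal to noise measuring lysate protein binding.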 Conditions: COS7 hTOR1A mutant lysate, 635 nm fluorescence, higher = more signal.
The subject of assay [19] is Sonic hedgehog protein (Shh). In words: Sonic hedgehog microarray binding compounds – biochemical, small-molecule microarray, 635/667 nm fluorescence, primary screen (AID 1151).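 Further: Shh protein binding to compounds spotted on small-molecule microarray slides; score combines spot fluorescence intensity with signal-to-noise across triplicate slides.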 Conditions: 635 nm fluorescence, higher = more signal.

Luciferin 4-monooxygenase (Photinus pyralis), sequence (P08659 whole entry, looked up): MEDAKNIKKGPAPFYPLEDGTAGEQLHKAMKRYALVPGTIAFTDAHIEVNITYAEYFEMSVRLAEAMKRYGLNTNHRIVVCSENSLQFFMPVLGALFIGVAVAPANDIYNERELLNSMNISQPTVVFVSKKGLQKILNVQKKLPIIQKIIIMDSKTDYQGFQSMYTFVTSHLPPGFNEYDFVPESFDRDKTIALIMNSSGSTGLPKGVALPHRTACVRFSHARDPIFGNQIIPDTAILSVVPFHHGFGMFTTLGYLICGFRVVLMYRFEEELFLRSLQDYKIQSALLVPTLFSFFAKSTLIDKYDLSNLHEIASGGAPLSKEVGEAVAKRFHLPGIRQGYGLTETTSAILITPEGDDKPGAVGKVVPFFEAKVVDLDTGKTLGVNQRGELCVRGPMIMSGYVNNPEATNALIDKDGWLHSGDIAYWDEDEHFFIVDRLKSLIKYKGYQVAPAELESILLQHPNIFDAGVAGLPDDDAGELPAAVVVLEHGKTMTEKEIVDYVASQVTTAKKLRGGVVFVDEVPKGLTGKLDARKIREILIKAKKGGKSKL
Follistatin (Homo sapiens), sequence (P19883 whole entry, looked up): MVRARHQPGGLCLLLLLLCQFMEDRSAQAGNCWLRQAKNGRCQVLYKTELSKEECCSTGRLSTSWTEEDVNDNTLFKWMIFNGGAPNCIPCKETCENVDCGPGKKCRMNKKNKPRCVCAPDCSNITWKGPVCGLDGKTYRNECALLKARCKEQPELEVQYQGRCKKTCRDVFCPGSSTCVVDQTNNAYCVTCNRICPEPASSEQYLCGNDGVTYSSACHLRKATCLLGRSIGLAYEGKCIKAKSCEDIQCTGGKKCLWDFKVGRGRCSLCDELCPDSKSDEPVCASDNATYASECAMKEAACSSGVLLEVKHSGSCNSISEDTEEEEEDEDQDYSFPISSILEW
Focal adhesion kinase 1 (Homo sapiens), sequence (Q05397 whole entry, looked up): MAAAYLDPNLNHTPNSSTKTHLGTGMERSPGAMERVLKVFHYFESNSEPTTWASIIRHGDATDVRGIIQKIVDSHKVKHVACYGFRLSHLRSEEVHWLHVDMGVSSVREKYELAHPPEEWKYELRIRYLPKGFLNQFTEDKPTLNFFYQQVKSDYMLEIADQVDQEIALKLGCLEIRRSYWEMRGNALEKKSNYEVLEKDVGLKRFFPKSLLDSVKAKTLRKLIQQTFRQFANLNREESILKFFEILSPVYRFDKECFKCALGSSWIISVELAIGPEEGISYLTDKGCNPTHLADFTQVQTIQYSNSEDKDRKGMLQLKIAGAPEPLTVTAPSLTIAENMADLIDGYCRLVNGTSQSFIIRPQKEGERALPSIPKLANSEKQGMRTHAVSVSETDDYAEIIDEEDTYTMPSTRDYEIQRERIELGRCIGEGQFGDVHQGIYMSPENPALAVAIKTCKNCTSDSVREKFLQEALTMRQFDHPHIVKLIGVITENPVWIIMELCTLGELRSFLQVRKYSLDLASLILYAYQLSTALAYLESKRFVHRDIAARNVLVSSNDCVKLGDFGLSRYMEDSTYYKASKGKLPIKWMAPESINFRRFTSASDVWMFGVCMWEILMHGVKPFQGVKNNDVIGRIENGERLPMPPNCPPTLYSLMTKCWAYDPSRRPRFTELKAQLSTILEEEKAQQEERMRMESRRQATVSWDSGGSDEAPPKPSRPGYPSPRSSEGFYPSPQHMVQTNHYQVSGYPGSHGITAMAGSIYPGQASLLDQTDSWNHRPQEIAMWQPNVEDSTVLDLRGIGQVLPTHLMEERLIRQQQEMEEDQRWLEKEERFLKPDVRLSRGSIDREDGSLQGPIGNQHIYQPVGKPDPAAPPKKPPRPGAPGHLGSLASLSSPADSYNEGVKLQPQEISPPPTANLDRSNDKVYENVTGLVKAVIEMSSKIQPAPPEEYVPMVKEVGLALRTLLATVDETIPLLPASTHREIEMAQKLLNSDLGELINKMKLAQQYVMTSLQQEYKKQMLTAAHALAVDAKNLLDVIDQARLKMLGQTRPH
Streptavidin (Streptomyces avidinii), sequence (P22629 whole entry, looked up): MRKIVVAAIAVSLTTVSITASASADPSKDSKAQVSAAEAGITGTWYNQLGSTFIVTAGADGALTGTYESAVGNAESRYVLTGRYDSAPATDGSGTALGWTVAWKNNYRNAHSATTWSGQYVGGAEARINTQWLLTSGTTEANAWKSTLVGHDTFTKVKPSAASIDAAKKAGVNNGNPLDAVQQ
Torsin-1A (Homo sapiens), sequence (O14656 whole entry, looked up): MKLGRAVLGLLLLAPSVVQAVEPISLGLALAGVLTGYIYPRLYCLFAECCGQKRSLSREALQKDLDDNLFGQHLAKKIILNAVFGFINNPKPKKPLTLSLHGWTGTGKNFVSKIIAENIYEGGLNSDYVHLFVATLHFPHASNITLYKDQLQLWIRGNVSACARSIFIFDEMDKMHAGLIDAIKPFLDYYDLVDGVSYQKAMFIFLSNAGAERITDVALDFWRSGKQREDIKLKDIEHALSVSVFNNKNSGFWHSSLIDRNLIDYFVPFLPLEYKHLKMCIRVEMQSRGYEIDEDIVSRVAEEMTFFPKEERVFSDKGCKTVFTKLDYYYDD
Fibroblast growth factor 2 (Homo sapiens), sequence (P09038 whole entry, looked up): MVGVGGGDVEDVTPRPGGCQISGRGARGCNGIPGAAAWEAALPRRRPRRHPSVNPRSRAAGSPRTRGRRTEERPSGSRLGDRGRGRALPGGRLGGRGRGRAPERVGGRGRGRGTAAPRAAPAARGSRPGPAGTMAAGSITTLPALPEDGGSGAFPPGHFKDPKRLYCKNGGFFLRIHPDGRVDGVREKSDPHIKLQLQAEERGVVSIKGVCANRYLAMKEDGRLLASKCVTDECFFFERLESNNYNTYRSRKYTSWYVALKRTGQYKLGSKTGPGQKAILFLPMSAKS

Take `Cc1ccc(S[C@]2(C(=O)NC3CC3)CC(=O)N(C3Cc4ccccc4C3)[C@@H]2c2ccc(CO)cc2I)cc1`: the composite z-score in assay [1] is 0.447; in assay [2] it was 0.275; in [3], -0.3; in assay [4], 0.484; in [5], 0.0932; in assay [6] it was -0.115. Also, the composite z-score is -1.32 with Lefty1; -0.409 in [8]; -0.547 in assay [10]; -0.441 in [15]; 0.0051 in [16]; 0.909 in the assay with Torsin-1A (Homo sapiens) [17]. Also, the composite z-score amounted to 0.701 in the assay with Torsin-1A (Homo sapiens) [18] and 0.209 in assay [19]. The z-score in [7] is 1.57; in [9], -1.28 (inactive); in [11], -2.23 (inactive); in assay [12], 0.714 (inactive); in assay [13] it was 0.919 (inactive); in [14], 2.86 (inactive).

Regarding `COC(=O)C(CC#Cc1ccc2c(c1)[C@]1(C(=O)N2)[C@H](c2ccccc2OCCO)N2[C@H](c3ccccc3)[C@H](c3ccccc3)OC(=O)[C@H]2[C@@H]1C(=O)N1CCN(c2ncccn2)CC1)C(=O)OC`, the composite z-score in assay [1] was 1.48; in assay [2] it was 1.22; in assay [3], 0.13; in assay [4], 0.927; in assay [5], 1.04; in assay [6], 1. The composite z-score was 0.668 with Lefty1; 0.481 in assay [8]; 0.253 in assay [10]; 1.06 in assay [15]; -0.0695 in assay [16]; 1.03 in the assay with Torsin-1A (Homo sapiens) [17]. Further, the composite z-score with Torsin-1A (Homo sapiens) [18] is 0.498; in assay [19], 1.11. In addition, the z-score in [7] is -1.46; in assay [9], -0.186 (inactive); in assay [11], -4.92 (inactive); in assay [12], -0.321 (inactive); in assay [13] it was -0.375 (inactive); in [14] it was 2.68 (inactive).

Regarding `COc1ccc([Si](C)(C)[C@@H]2[C@@H](CC(=O)N(CCO)Cc3ccccc3)O[C@]3(C(=O)N(Cc4cccc(I)c4)c4ccccc43)[C@H]2C)cc1`, the composite z-score in [1] was 0.853; in assay [2], 1.12; in assay [3], -0.14; in assay [4], 0.604; in assay [5], 1.48; in [6], 1.68. The composite z-score in the assay with Lefty1 was 1.51; in assay [8] it was 0.618; in [10], 0.546; in assay [15], -0.196; in assay [16], -0.0405; in the assay with Torsin-1A (Homo sapiens) [17] it was 0.48. Further, the composite z-score turned out to be 0.443 in the assay with Torsin-1A (Homo sapiens) [18] and 1.79 in assay [19]. The z-score was -0.781 in assay [7]; -0.216 (inactive) in assay [9]; -4.61 (inactive) in assay [11]; 0.191 (inactive) in assay [12]; 1.42 (inactive) in [13]; -1.11 (inactive) in assay [14].

As to `C[C@]12C(=O)N(CCO)[C@@H]3C(=O)N(c4ccc(Cl)cc4)CC=CC31O[C@@H]1/C=C\CCCOC(=O)C12` (stereo not given in full), the composite z-score was -0.415 in [1]; -0.639 in assay [2]; -0.422 in [3]; -0.333 in assay [4]; -0.178 in [5]; -0.711 in [6]. Further, the composite z-score in the assay with Lefty1 is -0.185; in assay [8], -0.839; in [10], -0.68; in [15], -0.542; in assay [16], -0.21; with Torsin-1A (Homo sapiens) [17], -1.5. The composite z-score with Torsin-1A (Homo sapiens) [18] was -0.706; in [19], 1.18. In addition, the z-score was -0.574 in assay [7]; -0.0708 (inactive) in [9]; 0.0051 (inactive) in assay [11]; -0.21 (inactive) in assay [12]; 0.467 (inactive) in assay [13]; 0.0098 (inactive) in [14].

As for `COC(=O)[C@@]1(Cc2ccc(F)cc2)[C@H]2c3cc(C(=O)N4CCCC4)n(CCSCCO)c3C[C@H]2CN1C(=O)c1ccccc1`, the composite z-score in assay [1] is 0.163; in [2], 0.767; in [3], 1.11; in assay [4] it was 0.982; in [5], -0.16; in assay [6], -0.79. The composite z-score with Lefty1 is -0.973; in assay [8], 0.679; in [10], 0.0841; in assay [15] it was -0.383; in assay [16], -0.0477; in the assay with Torsin-1A (Homo sapiens) [17] it was -0.319. Also, the results for the composite z-score (with Torsin-1A (Homo sapiens) [18]; in assay [19]) were 0.301 and -0.697, respectively. Besides, the z-score in [7] is 0.281; in [9], 0.5 (inactive); in [11] it was -1.11 (inactive); in [12], -0.375 (inactive); in [13], 0.397 (inactive); in assay [14], 1.13 (inactive).
